A short description of assay [1]: optical density shifts of acrAB sulA E. coli – strain DRC41, OD650, 48 h, E. coli filamentation inducer project, primary screen (AID 1152).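 Note: E. coli MC1000 strain DRC41 lacking acrAB efflux pump and sulA.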 The settings on record: higher = more signal, called active from +8 up or from −8 down.
Assay [2] in a line: probe aLefty1 binding on compound microarray – biochemical, small-molecule microarray, 635/667 nm fluorescence, primary screen (AID 1153).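 Note: score merges spot fluorescence with signal-to-noise ratio from the scanned slide images.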 The note with it: higher = more signal.
Assay [3] is described as follows: plasmodial surface anion channel blockers, osmotic lysis – cell-based, P. falciparum Indochina, OD700, 1 h, primary screen (AID 1154). The settings on record: P. falciparum Indochina infected RBC osmotic lysis, higher = more signal, called active from +8 up or from −8 down.
Assay [4] in a line: plasmodial surface anion channel blockers, osmotic lysis – cell-based, P. falciparum Indochina, OD700, 2 h, primary screen (AID 1155).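 Note: lysis reports solute entry through the parasite surface anion channel PSAC.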 The note with it: P. falciparum Indochina infected erythrocytes, higher = more signal, called active from +8 up or from −8 down.
Assay [5] in a line: changes in parasitized red cell lysis, either direction – P. falciparum Indochina, OD700, 3 h, PSAC antagonist project, primary screen (AID 1156). The settings on record: P. falciparum-infected erythrocytes, osmotic lysis, higher = more signal, called active from +8 up or from −8 down.
Assay [6] is described as follows: plasmodial surface anion channel blockers, osmotic lysis – cell-based, P. falciparum Indochina, OD700, 18 h, primary screen (AID 1157). The note with it: P. falciparum Indochina infected erythrocytes, osmotic lysis OD700, 18 h; higher = more signal, called active from +8 up or from −8 down.
The nature of assay [7]: S6 kinase pathway phospho-S6 level changes – cell-based, A549, cytoblot, luminescence, serum-stimulated, primary screen (AID 1158).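 Note: serum-stimulated A549 lung adenocarcinoma cells; signal is phosphorylated S6 detected by cytoblot immunostaining with HRP secondary.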 The note with it: 5 h, higher = more signal.
In assay [8] the target is NADPH oxidase 2 (Homo sapiens) (UniProt P04839). The assay can be described thus: compounds shifting NOX2 Amplex Red fluorescence – cell-based, HEK293-NOX2, PMA-stimulated, NOX inhibitor project, primary screen (AID 1159). Note: test concentration not given here. The settings on record: 45 min, higher = more signal, called active from +8 up or from −8 down.
Assay [9] concerns the target NADPH oxidase 4 (Homo sapiens) (UniProt Q9NPH5). The assay can be described thus: compounds shifting NOX4 Amplex Red fluorescence – cell-based, HEK293-NOX4, tetracycline-induced, NOX inhibitor project, primary screen (AID 1160). The settings on record: HEK293-NOX4, Amplex Red H2O2 fluorescence, 45 min; higher = more signal, called active from +8 up or from −8 down.
Assay [10] deals with NADPH oxidase 5 (Homo sapiens) (UniProt Q96PH1). Briefly: compounds shifting NOX5 Amplex Red fluorescence – cell-based, HEK293-NOX5, NOX inhibitor project, primary screen (AID 1161). The settings on record: HEK293-NOX5, ionomycin, 45 min, higher = more signal.

SMILES strings stand for the structures. Calls of active or inactive are those of the source.

Chain of NADPH oxidase 4 (Homo sapiens) (Q9NPH5 whole entry, looked up): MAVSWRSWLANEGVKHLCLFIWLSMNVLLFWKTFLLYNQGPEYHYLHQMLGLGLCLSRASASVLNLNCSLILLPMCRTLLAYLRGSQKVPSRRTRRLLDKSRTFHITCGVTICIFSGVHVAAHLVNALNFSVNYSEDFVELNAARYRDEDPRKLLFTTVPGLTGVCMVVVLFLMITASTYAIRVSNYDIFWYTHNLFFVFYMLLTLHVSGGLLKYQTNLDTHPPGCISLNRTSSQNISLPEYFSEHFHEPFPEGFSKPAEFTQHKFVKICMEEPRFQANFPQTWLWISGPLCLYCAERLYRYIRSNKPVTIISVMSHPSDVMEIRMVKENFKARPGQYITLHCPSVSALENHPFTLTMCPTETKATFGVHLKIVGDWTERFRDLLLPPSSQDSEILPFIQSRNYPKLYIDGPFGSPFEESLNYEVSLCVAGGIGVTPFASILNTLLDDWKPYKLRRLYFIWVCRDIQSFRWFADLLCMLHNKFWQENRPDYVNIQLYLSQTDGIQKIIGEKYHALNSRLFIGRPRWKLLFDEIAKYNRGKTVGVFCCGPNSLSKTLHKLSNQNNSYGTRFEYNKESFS
Chain of NADPH oxidase 5 (Homo sapiens) (Q96PH1 whole entry, looked up): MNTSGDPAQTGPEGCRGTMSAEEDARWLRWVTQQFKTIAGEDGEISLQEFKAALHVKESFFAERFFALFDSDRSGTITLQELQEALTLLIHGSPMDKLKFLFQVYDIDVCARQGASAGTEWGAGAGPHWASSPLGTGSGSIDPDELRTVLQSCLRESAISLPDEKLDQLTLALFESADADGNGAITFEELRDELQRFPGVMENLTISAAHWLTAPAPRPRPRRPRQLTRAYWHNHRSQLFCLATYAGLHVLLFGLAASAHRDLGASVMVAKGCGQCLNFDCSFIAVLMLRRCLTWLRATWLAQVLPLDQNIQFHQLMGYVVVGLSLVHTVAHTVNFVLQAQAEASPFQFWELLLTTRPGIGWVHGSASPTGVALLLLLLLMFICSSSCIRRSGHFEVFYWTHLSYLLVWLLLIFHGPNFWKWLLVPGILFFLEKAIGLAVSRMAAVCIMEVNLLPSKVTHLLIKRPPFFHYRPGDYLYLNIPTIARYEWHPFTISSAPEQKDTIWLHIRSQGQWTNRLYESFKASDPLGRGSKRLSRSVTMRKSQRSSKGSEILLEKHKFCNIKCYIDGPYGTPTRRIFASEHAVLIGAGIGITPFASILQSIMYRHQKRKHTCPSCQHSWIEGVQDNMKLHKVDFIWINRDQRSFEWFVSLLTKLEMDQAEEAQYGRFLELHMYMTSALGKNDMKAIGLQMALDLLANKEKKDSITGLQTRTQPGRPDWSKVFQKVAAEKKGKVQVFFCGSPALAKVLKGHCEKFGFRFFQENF
Chain of NADPH oxidase 2 (Homo sapiens) (P04839 whole entry, looked up): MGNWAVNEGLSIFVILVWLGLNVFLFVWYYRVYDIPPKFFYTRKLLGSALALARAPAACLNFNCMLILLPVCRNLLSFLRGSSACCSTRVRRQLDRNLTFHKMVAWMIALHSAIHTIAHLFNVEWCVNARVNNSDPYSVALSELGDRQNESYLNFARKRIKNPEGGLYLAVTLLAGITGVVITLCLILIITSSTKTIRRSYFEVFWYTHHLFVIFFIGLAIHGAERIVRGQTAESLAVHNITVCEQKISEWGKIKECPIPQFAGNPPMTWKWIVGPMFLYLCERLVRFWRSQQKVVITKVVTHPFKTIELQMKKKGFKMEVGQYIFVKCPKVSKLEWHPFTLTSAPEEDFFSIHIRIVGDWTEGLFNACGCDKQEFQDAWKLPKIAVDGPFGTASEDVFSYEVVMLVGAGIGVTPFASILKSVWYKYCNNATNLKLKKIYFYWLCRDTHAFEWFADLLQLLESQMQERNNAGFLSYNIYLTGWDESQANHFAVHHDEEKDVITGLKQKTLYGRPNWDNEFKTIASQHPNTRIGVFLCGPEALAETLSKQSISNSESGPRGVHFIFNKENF

For the molecule `CC(C)CNC(=O)[C@@H]1c2ccccc2C(=O)N(Cc2cc(C(F)(F)F)cc(C(F)(F)F)c2)[C@H]1c1ccc(CO)cc1`, the z-score in assay [1] is 0.808 (inactive); in assay [3], 1.52 (inactive); in assay [4], 0.0238 (inactive); in assay [5] it was 0.173 (inactive); in [6] it was 0.379 (inactive); in assay [7], 0.578. Also, the z-score in [8] was 0.753 (inactive); in assay [9], -0.815 (inactive); in assay [10], 0.86. Further, in assay [2], the composite z-score was 0.197.
For the molecule `C=CC[C@]1(C(=O)N2CCOCC2)N=C(c2ccc(OCCCO)cc2)O[C@H]1c1ccccc1`, the z-score in assay [1] is 0.104 (inactive); in assay [3], 11.3 (active); in assay [4], 1.09 (inactive); in [5], 0.492 (inactive); in assay [6], 0.471 (inactive); in [7], -0.0044. The z-score in [8] was -1.59 (inactive); in assay [9] it was 0.486 (inactive); in assay [10] it was -0.921. For the same molecule, in assay [2], the composite z-score was 0.302.
As for `C=CCNC(=O)[C@@H]1[C@H]2C(=O)O[C@H](c3ccccc3)[C@H](c3ccccc3)N2[C@H](c2ccc(O)cc2)[C@@]12C(=O)N(C(=O)OCCOC)c1ccccc12`, the z-score was 0.808 (inactive) in [1]; 1.35 (inactive) in assay [3]; -0.27 (inactive) in assay [4]; 0.123 (inactive) in assay [5]; -1.08 (inactive) in assay [6]; 1.64 in assay [7]. The figures for the z-score in [8], in assay [9] and in assay [10] were 0.818 (inactive), -0.913 (inactive) and -2.08, respectively. Moreover, the composite z-score in [2] turned out to be 0.149.
Take `CC(C)(C)N1CC=CC23O[C@@H]4/C=C\CCCOC(=O)C4[C@H]2C(=O)N(CCO)[C@@H]3C1=O` (stereo not given in full): the z-score in assay [1] is 0.583 (inactive); in assay [3], 0.806 (inactive); in [4] it was 1.01 (inactive); in [5] it was 0.17 (inactive); in assay [6], 0.603 (inactive); in assay [7], -0.495. Moreover, the z-score is 1.58 (inactive) in assay [8], 0.0377 (inactive) in [9] and 2.17 in [10]. The molecule also gave a composite z-score in assay [2] of -0.552.
On to `C=CC[C@@]1(C(=O)O)N=C(c2ccc(OCCCO)cc2)O[C@@H]1c1ccccc1N=[N+]=[N-]`, for which the z-score was 0.232 (inactive) in assay [1]; 33.9 (active) in assay [3]; 32.2 (active) in [4]; 2.2 (inactive) in [5]; 8.02 (active) in assay [6]; -0.567 in assay [7]. Besides, the values for the z-score in [8], in assay [9] and in assay [10] were -0.973 (inactive), 1.14 (inactive) and 0.518, respectively. The molecule also came in with a composite z-score in [2] of 0.546.
As for `C=CCNC(=O)[C@@H]1[C@H]2C(=O)O[C@H](c3ccccc3)[C@H](c3ccccc3)N2[C@H](c2ccc(OCCO)cc2)[C@@]12C(=O)Nc1ccccc12`, the z-score is 1.52 (inactive) in assay [1]; 5.12 (inactive) in [3]; 0.39 (inactive) in assay [4]; -0.844 (inactive) in [5]; 0.002 (inactive) in [6]; 4.16 in [7]. Moreover, the z-score in [8] was 1.38 (inactive); in [9], 0.767 (inactive); in assay [10], -0.355. For the same molecule, in [2], the composite z-score turned out to be 0.0235.
`C[C@H]1NC(=O)[C@H](Cc2ccccc2)NC(=O)[C@@]23C(=O)N[C@@H](Cc4ccccc4)C2[C@H](C)[C@@]2(C)O[C@H]2C3/C=C/C/C=C\CNC1=O` (stereo not given in full): the z-score is 0.806 (inactive) in assay [1]; 2.27 (inactive) in assay [3]; 0.142 (inactive) in [4]; -0.112 (inactive) in assay [5]; 0.501 (inactive) in assay [6]; 0.423 in assay [7]. In addition, the values for the z-score in [8], in assay [9] and in assay [10] were -0.287 (inactive), -1.42 (inactive) and -0.197, respectively. This molecule also came in with a composite z-score in assay [2] of -0.193.
With `COCCOC(=O)N1C(=O)[C@@]2(c3cc(C#CCCO)ccc31)[C@H](C(=O)NC[C@H](O)c1ccccc1)[C@H]1C(=O)O[C@H](c3ccccc3)[C@H](c3ccccc3)N1[C@@H]2c1ccc(O)cc1`, the z-score in [1] is 1.53 (inactive); in [3] it was 1.35 (inactive); in assay [4], 0.706 (inactive); in assay [5], -0.365 (inactive); in [6], 0.435 (inactive); in [7], 0.391. The z-score in assay [8] is 0.745 (inactive); in assay [9], 0.698 (inactive); in [10], 1.21. In addition, the composite z-score in assay [2] amounted to 0.0509.
In the case of `Cc1ccc(F)cc1S(=O)(=O)N[C@@H]1CCN(Cc2ccc(-c3ccccc3)cc2)C1`, the z-score is -19.4 (active) in assay [1]; 13 (active) in [3]; 2.34 (inactive) in assay [4]; 0.349 (inactive) in assay [5]; 1.41 (inactive) in assay [6]; -0.275 in assay [7]. Moreover, the z-score was 0.335 (inactive) in assay [8], -1.62 (inactive) in assay [9] and -1.57 in assay [10]. In assay [2], this molecule displayed a composite z-score of 0.121.
For the molecule `COc1ccc(C(O)C2C=CC3C(=O)N(C)C(=O)C3N2Nc2ccccc2)cc1OCc1ccccc1` (stereo not given), the z-score in [1] is -1.69 (inactive); in assay [3] it was 1.68 (inactive); in assay [4] it was 1.36 (inactive); in assay [5], 0.272 (inactive); in [6], 1.1 (inactive); in assay [7], -1.17. Besides, the z-score in [8] is -1.25 (inactive); in [9], -4.36 (inactive); in assay [10], -2.57. Further, in assay [2], the composite z-score was 0.0451.
Take `CN(C)CCCCNC(=O)[C@H]1C[C@H]2C(=O)N[C@@H](Cc3ccccc3)C(=O)N2[C@H]1c1ccc(O)cc1`: the z-score in assay [1] was 1.22 (inactive); in assay [3] it was -0.0717 (inactive); in [4], -0.63 (inactive); in [5], 0.347 (inactive); in assay [6], -0.512 (inactive); in assay [7], 0.403. Further, the values for the z-score in assay [8], in assay [9] and in [10] were -1.35 (inactive), -1.66 (inactive) and -3.92, respectively. Further, the composite z-score in [2] worked out at 0.0161.
Turning to `O=C1O[C@@H](c2ccccc2)[C@@H](c2ccccc2)N2[C@@H](c3ccccc3OCCO)[C@]3(C(=O)Nc4ccc(C#CC5(O)CCCCCC5)cc43)[C@@H](C(=O)Nc3nc4ccccc4s3)[C@H]12`, the z-score in [1] was -0.478 (inactive); in [3], 3.1 (inactive); in assay [4], 3.75 (inactive); in [5], 1.96 (inactive); in assay [6] it was 1.56 (inactive); in assay [7], 0.361. The z-score in assay [8] was 1.42 (inactive); in assay [9], 0.501 (inactive); in assay [10], 1.28. The same molecule showed a composite z-score in assay [2] of -0.12.
